This is a sample that favours compounds with a hit; in the whole collection about 3.6% have one here.
NRP1-CendR mod: NRP-1/CendR interaction modulation; AID 602438; FAM-RPARPAR peptide binding to NRP-1, fluorescence polarization; 360,000 compounds, 0.85% hits; inhibition, % at 25 µM; O14786;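 active = inhibition or corrected inhibition above about 18%, plus a signal ratio from 0.5 to 1.5, limit read from the data, passing the limit was not always enough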
FAS TE block: inhibitors of human fatty acid synthase thioesterase domain; P49327; inhibition, % at 15 µM; 360,000 compounds, 0.67% hits; AID 602261; recombinant FAS-TE, OMFH fluorogenic substrate, fluorescence endpoint;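 active = compounds whose normalised, plate-corrected inhibition of enzyme fluorescence in the single-dose primary screen is 50% or more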
CRFBP-R2 block: antagonists of CRF-binding protein/CRF-R2 receptor complex; HEK293 CRF-R2/CRF-BP, CRF-induced calcium fluorescence; inhibition, % at 11.8 µM; 350,000 compounds, 0.59% hits;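 active = inhibition of the ligand-induced calcium signal above about 50% at the single tested concentration, limit read from the data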
NadD block: blocks S. aureus nicotinate mononucleotide adenylyltransferase; inhibition, % at 20 µM; purified NadD enzyme, colorimetric absorbance read-out; 360,000 compounds, 0.78% hits; in the data active = inhibition above about 26%
Myeloid diff 2: myeloid differentiation induction; ER-HoxA9 myeloid progenitors, lysozyme-GFP differentiation, flow cytometry; calls only at 10 µM; 360,000 compounds, 1% hits; AID 624256;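 active = normalized GFP-positive differentiation at or above the plate's own cutoff, the solvent-only control mean plus 3 SD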;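 also: cells exposed to compound for four days before flow analysis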
Myeloid diff: promotes myeloid progenitor differentiation. shares compounds with Myeloid diff 2. calls only. ER-HoxA9 myeloid progenitors, GFP/Mac1 double-positive flow. 2,300 compounds, 2% hits;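 active = share of green or green-and-red cells above 9 and 9% in run 1 or 4 and 3% in run 2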
GFP autofluor: counter-screen for myeloid differentiation promoters: compound fluorescence | shares compounds with Myeloid diff 2 | ER-HoxA9 myeloid progenitors, no estrogen, GFP autofluorescence flow cytometry; vehicle wells 0%, positive control 100% | fluorescence response, % (no concentration beside the values) | 2,300 compounds, 7.4% hits | AID 651707;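 active = over 5% cells positive for green fluorescent reporter, or over 2% positive for both it and APC stain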
Large screens that a line does not name were inactive (follow-up assays come after a bar, where shown).

CCCCn1c(N)c(N(CC(C)C)C(=O)c2cc(-c3ccncc3)nc3ccccc23)c(=O)[nH]c1=O	Myeloid diff 2 active | Myeloid diff inactive | GFP autofluor inactive
COc1ccc(S(=O)(=O)N(C)C[C@@H]2OCc3cn(nn3)CCCC(=O)N([C@@H](C)CO)C[C@H]2C)cc1	none
COc1ccc(CC(=O)OCC(=O)NCc2ccco2)cc1OC	none
COc1cccc(-c2cc(NC=O)c3ncc(-c4ccc(F)c(Cl)c4)n3c2)c1	none (no result: CRFBP-R2 block)
Cc1c(C(=O)OC(C)C)[nH]c2c1C(=O)CC(C)(C)C2	Myeloid diff 2 active | Myeloid diff inactive | GFP autofluor inactive
COc1ccc(NC(=O)CN2C(=O)COc3ccc(S(=O)(=O)N4CCCCC4)cc32)c(OC)c1	none
Cc1ccc(C2=NCCNC2=O)c(C)c1	none | Myeloid diff inactive | GFP autofluor inactive
CCCNC(=O)C1(C)CCCN(C/C=C/c2ccccc2)C1 (stereo not given)	none (no result: CRFBP-R2 block)
COc1ccc(NC(C)(C)c2nnnn2-c2c(C)cccc2C)cc1	none | Myeloid diff inactive | GFP autofluor inactive
COc1ccc(C(CNC(=O)COc2ccccc2)N2CCCCC2)cc1 (stereo not given)	none
CCOC(=O)c1c(N)sc2c1CCC(C)C2 (stereo not given)	Myeloid diff 2 active | Myeloid diff inactive | GFP autofluor inactive
O=C(Nc1nccs1)c1ccc(-c2ccc([N+](=O)[O-])cc2)o1	Myeloid diff 2 active | Myeloid diff inactive | GFP autofluor inactive
COc1ccc(Cc2nc3c4c(ncn3n2)Oc2c(ccc3ccccc23)C4c2ccc(OC)c(OC)c2)cc1 (stereo not given)	none
COc1ccc(-c2ccc3oc(-c4ccc(OC)cc4)c(C#CCO)c3c2)cc1	Myeloid diff 2 active | Myeloid diff inactive | GFP autofluor inactive
O=C1c2ccccc2C(=O)C1Cc1cccc2ccccc12	none | Myeloid diff inactive | GFP autofluor inactive
CC(=O)N1N=C(c2ccc(Cl)cc2)OC1c1ccc(C(C)C)cc1 (stereo not given)	none | Myeloid diff inactive | GFP autofluor inactive
COC(=O)c1cccc(C#CC(NP(=O)(c2ccccc2)c2ccccc2)c2ccccc2)c1 (stereo not given)	none | Myeloid diff inactive | GFP autofluor inactive
CCOC(=O)c1[nH]c2ccc(OC)cc2c1NC(C)=O	none
COc1ccc(N(CC(=O)Nc2ccc(OC)cc2OC)S(=O)(=O)c2ccccc2)cc1	none
N#C/C(=C\c1cccnc1)C(=O)NC1CCCCC1	Myeloid diff 2 active | Myeloid diff inactive | GFP autofluor inactive
O=C(CCS(=O)(=O)c1ccc(Cl)cc1)Nc1nnc(-c2ccco2)o1	Myeloid diff 2 active | Myeloid diff inactive | GFP autofluor inactive
Nc1[nH]c2cc([N+](=O)[O-])ccc2c1-c1ccccn1	none (no result: Myeloid diff 2)
O=C1COc2ccc(S(=O)(=O)N3CCCC3)cc2N1	none
Cc1ccc(S(=O)(=O)N2CCN(Cc3ccccn3)CC2)cc1	none
Cc1ccc(S(=O)(=O)N(C)C)cc1-n1c(SCC(=O)N(C)C)nc2ccccc2c1=O	none
NNC(=S)Nc1ccc(S(=O)(=O)N2CCOCC2)cc1	none
Cc1ccc(NC(=O)COC(=O)CN2C(=O)NC3(CCCC3)C2=O)cc1F	none | Myeloid diff inactive | GFP autofluor inactive
Cc1ccc(S(=O)(=O)N(C)C[C@@H]2OCCCC[C@@H](C)Oc3ccc(NS(=O)(=O)c4c(C)noc4C)cc3C(=O)N([C@H](C)CO)C[C@@H]2C)cc1	none
COc1ccc(NC(=O)CCCN2C(=O)C(c3ccccc3)Oc3cccnc32)cc1OC (stereo not given)	Myeloid diff 2 inconclusive
O=C1S/C(=C\c2ccc(N3CCOCC3)o2)C(=O)N1c1ccccc1	Myeloid diff 2 active | Myeloid diff inactive | GFP autofluor 9.6
O=C(COC(=O)CCc1nc2ccccc2s1)NCc1ccco1	none
Cc1cccn2c(=O)c(/C=C(\C#N)S(=O)(=O)c3ccccc3)c(N3CCN(C)CC3)nc12	none
CC1(C)N=C(N)NC(Nc2ccc(Br)cc2)=N1	Myeloid diff 2 active | Myeloid diff inactive | GFP autofluor inactive
COc1ccccc1NC(=O)C(Sc1ccccc1)c1ccccc1 (stereo not given)	none
COCCn1c(SCC(=O)Nc2ccc(F)cc2)nc2c(c1=O)SCC2	none
CC(SCCc1ccccn1)C(=O)O (stereo not given)	none | Myeloid diff inactive | GFP autofluor inactive
O=c1cc(-c2ccccc2Cl)oc2c(Br)ccc(O)c12	Myeloid diff 2 active | Myeloid diff inactive | GFP autofluor inactive
Cc1ccc(NC(=O)CSCC(=O)NCc2cccc(C(F)(F)F)c2)cc1	Myeloid diff 2 active | Myeloid diff inactive | GFP autofluor inactive
O=C(NCc1nc2ccccc2[nH]1)C1=C[C@@H](c2ccccc2)C[C@@H](OCCCCO)O1	none
Cc1c(NS(=O)(=O)c2cc(C(=O)Nc3ccc(F)cc3Cl)ccc2Cl)c(=O)n(-c2ccccc2)n1C	none
CCOC(=O)/C=C1\SCC(=O)N1CC(=O)NC1CCCCC1	Myeloid diff 2 active | Myeloid diff inactive | GFP autofluor inactive
Nc1ncnc(N)c1NC(=O)c1cc(Cl)c(OCc2ccccc2)c(Cl)c1	none
CCOC(=O)c1c(C)[nH]c(C)c1C(=O)COC(=O)/C=C/c1ccccc1[N+](=O)[O-]	Myeloid diff 2 active | Myeloid diff inactive | GFP autofluor inactive
O=C(Nc1ccccc1)Nc1ccc2c(c1)CCC2	none
N=c1c(C(=O)NC2CCCCC2)cc2c(=O)n3ccccc3nc2n1Cc1ccccc1	none
CC(=O)Nc1ccc(OCC(O)Cn2c3ccccc3c3ccccc32)cc1 (stereo not given)	none | Myeloid diff inactive | GFP autofluor 8.5
c1ccc(COc2ncnc3c2ncn3CCCN2CCN(c3ncccn3)CC2)cc1	none | Myeloid diff inactive | GFP autofluor inactive
Cc1cc(OCC[N+]2(C)CCCCC2)nc2ccccc12	none | Myeloid diff inactive | GFP autofluor inactive
CCCc1ccc2oc(C(=O)N3CCCC3)c(C)c2c1	none (no result: Myeloid diff 2)
Cc1[nH]n(-c2ccccc2)c(=O)c1C(=O)c1cccc(F)c1	none | Myeloid diff inactive | GFP autofluor inactive
COCCn1ccc2c(OCC(=O)Nc3cc(OC)ccc3OC)cccc2c1=O	Myeloid diff 2 active | Myeloid diff inactive | GFP autofluor inactive
N#CC1C(=O)NC(=O)C(C#N)C12CCCC2 (stereo not given)	none (no result: CRFBP-R2 block)
CC1CCN(Cc2ccc(-c3nnn(CC(=O)Nc4ccccc4Cl)n3)cc2)CC1	Myeloid diff 2 active | Myeloid diff inactive | GFP autofluor inactive
CCN(C(=O)c1cc2c(s1)-c1ccccc1S(=O)(=O)C2)c1cc(OC)ccc1OC	none

High-throughput results (PubChem BioAssay)
